According to PubChem BioAssay (NCATS):
Inconclusive results are not listed. A number with no mark means an inactive call. Activity calls are given as the source filed them. Calls come from the whole dose curve; as a rule, active = well fitted inhibition curve with a large enough effect; inconclusive = small, poorly fitted or top-dose-only effect; inactive = flat fitted curve, though single readings scatter.

Legend:
CRL-7250 = normal cell line; assay: Cytotoxic Profiling of Annotated Libraries Using Quantitative High-Throughput Screening (AID 1296008); settings: Five cell lines viability, CellTiter-Glo ATP luminescence, 48-72 h; max response: hits give low values; note: potency is the fitted concentration of half-maximal effect; for max response: % is set by controls: 0 for no effect and ±100 for the full control effect
In short: (§1)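 Cells exposed to compounds for 48 or 72 hr at 37 degrees Celsius. Viability read as ATP-coupled luminescence with CellTiter-Glo after 10 min at room temperature.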

HEK293 = assay: as above; settings: Five cell lines viability, CellTiter-Glo ATP luminescence, 48-72 h; max response: hits give low values
In short: as §1

HaCat [1] = assay: as above; settings: Five cell lines viability, CellTiter-Glo ATP luminescence, 48-72 h; max response: hits give low values
In short: as §1

KB-3-1 = assay: as above; settings: Five cell lines viability, CellTiter-Glo ATP luminescence, 48-72 h; max response: hits give low values
In short: as §1

NIH3T3 = assay: as above; settings: Five cell lines viability, CellTiter-Glo ATP luminescence, 48-72 h; max response: hits give low values
In short: as §1

HACAT [2] = assay: qHTS assay to identify novel small-molecules to repurpose for Merkel cell carcinoma treatment (AID 1296009); settings: MCC and control cell lines, CellTiter-Glo viability, 72 h; at 44.8 µM (top of the series) unless noted
In short: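 CellTiter-Glo luminescence after 72 hr compound exposure at 37 degree celsius gave cell viability. Libraries NPC and MIPE were run as 8- and 11-point dose responses; RLUs normalized to DMSO (negative) and no-cell (cytotoxicity) controls.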
Note: nearly all actives have a fitted effect of over 60% in size.

SMILES	outcome (CRL-7250)	max response (HEK293)	outcome (HaCat [1])	outcome (KB-3-1)	max response (NIH3T3)	outcome (HACAT [2])	max response (CRL-7250)	max response (KB-3-1)	outcome (NIH3T3)	Potency (HEK293)
CC(=O)/C=C/C1(O)C(C)CC(O[C@@H]2O[C@H](CO)[C@@H](O)[C@H](O)[C@H]2O)CC1(C)C (stereo partly specified)	inactive	1.81%	inactive	inactive	-2.62%	inactive [at 17.4 µM]	–	–	–	–
CC(C)c1ccc2c(c1)C(O)CC1C(C)(C(=O)O)CCCC21C (stereo unspecified)	–	2.95%	inactive	–	-2.12%	inactive	-4.34%	-15.9%	–	–
CC1=CCC[C@@H]2[C@@](C)(CCc3ccoc3)[C@H](C(=O)O)CC[C@@]12C	–	-0.612%	inactive	–	-9.18%	inactive	-0.266%	-0.465%	–	–
CC1=CC(=O)[C@]2(O[C@@H]3O[C@@H](C)[C@H](O)[C@@H](O)[C@H]3O)C=CO[C@@H](O[C@@H]3O[C@H](CO)[C@@H](O)[C@H](O)[C@H]3O)[C@H]12	inactive	-3.6%	inactive	inactive	–	inactive [at 17.4 µM]	–	–	inactive	–
COC(=O)C1=CO[C@@H](O[C@@H]2O[C@H](CO)[C@@H](O)[C@H](O)[C@H]2O)[C@@H]2[C@@H](C)[C@@H](O)C(O)[C@H]12 (stereo partly specified)	–	-12.7%	inactive	inactive	–	inactive [at 17.4 µM]	-0.07%	–	inactive	–
CC1OC(OC2C(OC(=O)[C@]34CCC(C)(C)C[C@H]3C3=CCC5[C@@]6(C)CC[C@H](OC7OC(C(=O)O)C(O)C(O)C7O)C(C)(C)C6CC[C@@]5(C)[C@]3(C)CC4O)OC(CO)C2O)C(O)C(O)C1OC1OCC(O)C(O)C1O (stereo partly specified)	–	-8.42%	inactive	–	-0.0675%	inactive [at 9.27 µM]	0.472%	8.03%	–	–
O=C(NCCN1CCCC1)c1cc(-c2ccc(CN3CCOCC3)cc2)nc2ccc(F)cc12	–	2.05%	inactive	inactive	1.71%	inactive [at 17.4 µM]	3.26%	–	–	–
C=C1CC23CC(=O)C4C(CO)(CO)CCCC4(C)C2CCC1C3 (stereo unspecified)	inactive	2.8%	inactive	inactive	-8.41%	inactive	–	–	–	–
CC(=O)N[C@H](Cc1c[nH]c2ccccc12)C(=O)OCc1cc(C(F)(F)F)cc(C(F)(F)F)c1	–	-2.25%	inactive	inactive	–	inactive	-4.46%	–	inactive	–
COc1cc(/C=C/C(=O)OC[C@H]2O[C@@H](OC3CC(C)=C(C(=O)O)C(C)(C)C3)[C@H](O)[C@@H](O)[C@@H]2O)cc(OC)c1O (stereo partly specified)	–	-1.71%	inactive	inactive	–	inactive [at 17.4 µM]	-3.13%	–	inactive	–
CC(=C\C(C)O)/C=C(\C)C(=O)CC1CC(CC(N)=O)CC(=O)O1 (stereo unspecified)	inactive	1.11%	inactive	inactive	–	inactive	–	–	inactive	–
Cc1ncc(NC(=O)c2ccc(CN3CCN(C)CC3)c(C(F)(F)F)c2)cc1Nc1nccc(-c2cccnc2)n1	–	–	inactive	–	1.55%	inactive	-2.29%	8.35%	–	16.4 µM (active)
C=C1C(O)CCC2(C)CC3(OC)OC(=O)C(C)=C3CC12 (stereo unspecified)	inactive	0.468%	inactive	–	–	inactive	–	3.24%	inactive	–
COc1ccc2c(c1)C=C1Cn3c-2c(C2CCCCC2)c2ccc(cc23)C(=O)NS(=O)(=O)N(C)CCOCCN(C)C1=O	–	-78%	inactive	–	-17.2%	inactive	-49.9%	-5.47%	–	–
COC(=O)c1ccccc1O[C@@H]1O[C@H](CO[C@@H]2OC[C@@H](O)[C@H](O)[C@H]2O)[C@@H](O)[C@H](O)[C@H]1O	–	4.14%	inactive	–	–	inactive [at 17.4 µM]	0.973%	-2.26%	inactive	–
O=C(CC1CC(c2ccc(F)cc2F)=NO1)N1CCOCC1 (stereo unspecified)	–	4.11%	inactive	–	-0.0344%	inactive	-1.82%	-13.2%	–	–
CCC(C)(C)C1CCc2c(sc(NC(=O)c3ccc(Br)cc3)c2C#N)C1 (stereo unspecified)	–	2.37%	inactive	inactive	3.88%	inactive	-2.34%	–	–	–
CC(=O)O[C@H]1[C@H](O[C@H]2CC[C@]34C[C@]35CC[C@]3(C)[C@@H]([C@@]6(C)CC[C@@H](C(C)(C)O)O6)[C@@H](O)C[C@@]3(C)[C@@H]5C[C@H](O[C@@H]3O[C@H](CO)[C@@H](O)[C@H](O)[C@H]3O)[C@H]4C2(C)C)OC[C@@H](OC(C)=O)[C@@H]1O	–	-4%	inactive	inactive	1.91%	inactive	-0.709%	–	–	–
Cc1cccc(NC(=O)CN2CCC(c3ccccn3)CC2)c1	inactive	-3.86%	inactive	–	4.5%	inactive	–	-2.52%	–	–
CC1(C)C[C@H](O)C[C@@]2(C)[C@H]1[C@H](O)C=C1COC(=O)[C@@]12O	inactive	2.99%	inactive	inactive	–	inactive	–	–	inactive	–
COc1cc(Nc2ccc([N+](=O)[O-])cc2C(=O)O)cc2ccccc12	–	1.77%	inactive	–	-2.53%	inactive	-0.179%	-5.92%	–	–
CC(C)c1ccc2c(c1)C(=O)CC1C(C)(C(=O)O)CCCC21C (stereo unspecified)	–	-1.52%	inactive	–	-2.58%	inactive	-5.24%	-0.919%	–	–
CC(=O)c1c(C)cccc1O[C@@H]1O[C@H](CO)[C@@H](O)[C@H](O)[C@H]1O	–	-3.42%	inactive	–	–	inactive	1.88%	7.75%	inactive	–
CC1=C2C[C@@]3(C)C(CCC[C@@H]3C)C(O)C2(O)OC1=O (stereo partly specified)	–	-7.76%	inactive	–	-21.1%	inactive	-37.7%	-14%	–	–
CC(=O)OC[C@]12[C@H](OC(C)=O)[C@H](OC(=O)c3ccccc3)[C@@H]3[C@@H](OC(C)=O)[C@]1(OC3(C)C)[C@H](C)C[C@H](OC(=O)c1ccccc1)[C@@H]2OC(=O)c1ccccc1	inactive	-0.732%	inactive	–	-7.63%	inactive [at 17.4 µM]	–	-5.99%	–	–
OC[C@@]1(O)CO[C@H](OC[C@H]2O[C@@H](OCCc3ccccc3)[C@H](O)[C@@H](O)[C@@H]2O)[C@@H]1O	–	-5.84%	inactive	–	5%	inactive [at 17.4 µM]	-3.48%	-0.728%	–	–
